From PubChem
In the library only some 0.51% were active in any assay of this set; here they are far more common.
Tat export inh: blocks Tat-dependent protein export in E. coli; E. coli MC4100 TorA-mCherry Tat export, fluorescence; inhibition, % at 10 µM; 340,000 tested, 0.036% active;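 active = mean replicate inhibition at least 50% and at least half of replicates individually reaching 50%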;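 also: exported cargo escapes ClpAP degradation while cytoplasmic cargo is degraded and loses fluorescence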
phage Ecoli inh: E. coli growth loss with phage present; growth absorbance; inhibition, % at 11.9 µM; 360,000 tested, 0.26% active; AID 651602; in the data active = inhibition above about 11%
E coli growth-1: bacterial growth inhibition, counter-screen for AddAB inhibitors. E. coli V3065 growth, OD600 absorbance, 18 h. inhibition, % at 11.9 µM. 330,000 tested, 0.27% active. AID 449728;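 active = inhibition above the campaign's mean inhibition across all tested compounds plus 3 SD, cut at about 9.9% in these data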;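 also: uninfected addAB+ strain grown without phage in ampicillin broth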
AddAB inh: less growth of phage-infected E. coli with AddAB; 330,000 tested, 0.29% active; inhibition, % at 11.9 µM; AID 435030; E. coli expressing H. pylori AddAB, absorbance growth; in the data active = inhibition above about 12%
E coli growth-2: inhibitors of Escherichia coli growth | OD600 absorbance (test concentration not listed) | OD600, 23 h; active compounds read low | 330,000 tested, 0.21% active | AID 1053175;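 active = OD600 absorbance below the run mean of sample wells minus 3.6 SD, in any replicate, cut at about 0.56 in these data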
AddAB conf: growth loss of T4-infected E. coli expressing H. pylori AddAB, confirmed. shares compounds with AddAB inh. E. coli V3065 expressing H. pylori AddAB, T4 phage, OD; T4 phage with gene 2 nonsense mutations. inhibition, % at 11.9 µM. 880 tested, 64% active;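 active = mean inhibition above a set limit taken from the earlier primary screen, cut at about 13% in these data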;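 also: higher means less bacterial growth since AddAB block lets phage replicate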
RecBCD counter: AddAB counter-screen: growth loss of RecBCD+ E. coli infected with mutant T4 phage; shares compounds with AddAB inh; inhibition, % at 11.9 µM; E. coli V66 + mutant T4 phage, OD growth; 880 tested, 73% active; AID 488955;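 active = mean inhibition above the mean of solvent-only control wells plus 3 SD, cut at about 4% in these data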;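 also: optical density read after an 18 h incubation at 37 °C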
Bact viability: counter-screen: bacterial growth inhibition; shares compounds with AddAB inh; bacterial viability, absorbance (AddAB counterscreen); inhibition, % at 11.9 µM; 880 tested, 35% active; AID 488956; in the data active = inhibition above about 25%
RecBCD conf: growth loss of phage-infected V66 E. coli, RecBCD confirmation screen | shares compounds with phage Ecoli inh | E. coli V66 + T4 2- phage, growth OD | inhibition, % at 11.9 µM | 890 tested, 45% active | AID 651982;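 active = mean inhibition over triplicates exceeding the hit threshold derived in the original primary screen, cut at about 11% in these data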
Ecoli viability: counter-screen for RecBCD inhibitors: inhibitors of bacterial viability. shares compounds with phage Ecoli inh. E. coli viability, absorbance (OD) growth. inhibition, % at 11.9 µM. 890 tested, 29% active. AID 651983; in the data active = inhibition above about 20%;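 also: E. coli strain V66 grown with compound alone and no phage infection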
AddAB phage OD: growth loss of phage-infected AddAB E. coli, RecBCD counter-screen | shares compounds with phage Ecoli inh | E. coli expressing H. pylori AddAB + T4 phage, OD growth; gene 2 mutant T4, recBCD-deleted host | inhibition, % at 11.9 µM | 890 tested, 45% active | AID 651984;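 active = mean inhibition above the solvent-only control wells' mean plus 3 SD, cut at about 22% in these data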;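 also: higher means less bacterial growth from phage killing when AddAB is blocked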
Hits are given with their value; i = inactive; nt = not tested or not shown.

SMILES	Tat export inh	phage Ecoli inh	E coli growth-1	AddAB inh	E coli growth-2	AddAB conf	RecBCD counter	Bact viability	RecBCD conf	Ecoli viability	AddAB phage OD
CCn1cc(C(=O)O)c(=O)c2cc(F)c(N3CCN(C(=S)NC(=O)c4cccc(F)c4)CC3)cc21	i	42	99	98	0.071	100	100	100	101	101	101
Nc1ccc(S(=O)(=O)Nc2nccs2)cc1	i	12	15	29	i	i	5.5	i	i	i	27
CCN1/C(=C/C=C/C=C/C=C/c2sc3ccccc3[n+]2CC)Sc2ccccc21	i	i	i	i	i	nt	nt	nt	nt	nt	nt
O=C(Cn1cnc2ccccc21)Nc1ccc(SC(F)F)cc1	i	17	13	15	i	i	13	i	i	i	i
Cc1onc(-c2c(Cl)cccc2Cl)c1C(=O)N/N=C(\N)COc1ccc(Cl)cc1	i	18	16	14	nt	17	19	i	i	i	32
COc1ccc(/C=C2\SC(=O)N(CC(=O)NNC(=O)c3ccccc3O)C2=O)cc1	i	15	10	17	i	i	10	i	i	i	i
CCOC(=O)c1sc(NN=Cc2ccc(N(C)C)cc2)nc1C	nt	nt	nt	nt	i	nt	nt	nt	nt	nt	nt
COc1c(N2CCN(C(=S)Nc3ccc(F)cc3)C(C)C2)c(F)cc2c(=O)c(C(=O)O)cn(C3CC3)c12 (centres undefined)	76	73	99	99	0.073	97	98	100	14	i	102
CC(=NNc1ccnc2cc(Cl)ccc12)c1ccc(N)cc1	nt	nt	nt	nt	i	nt	nt	nt	nt	nt	nt
COc1cccc(C=NNC(=O)CNC(=O)c2ccc(S(=O)(=O)N3CCCC3)cc2)c1OC	nt	nt	nt	nt	i	nt	nt	nt	nt	nt	nt
COc1ccc(NC(=O)NNC(=O)c2cc(C3CC3)nc3ccccc23)c(OC)c1	i	i	i	i	i	nt	nt	nt	nt	nt	nt
COc1ccc(OC)c(NC(=O)Nc2nnc(N3CCCCC3C)s2)c1 (centres undefined)	i	13	13	13	i	i	17	i	i	i	i
COc1ccc(OC)c(C=NNC(=O)c2ccc3nc[nH]c3c2)c1	nt	nt	nt	nt	i	nt	nt	nt	nt	nt	nt
Cn1nc(-c2ccccn2)nc2c(=O)n(C)c(=O)nc1-2	i	i	i	i	i	nt	nt	nt	nt	nt	nt
O=C(Cc1ccc([N+](=O)[O-])cc1)N/N=C/c1ccc([N+](=O)[O-])o1	i	13	14	21	nt	75	7.1	i	i	i	67
O=C(CNc1cccc([N+](=O)[O-])c1)N/N=C/c1ccc([N+](=O)[O-])o1	i	18	33	82	nt	102	16	60	14	i	66
CCCCCC(CC(=O)NO)C(=O)NC(C(=O)N1CCCC1CO)C(C)C (centres undefined)	i	25	22	22	i	19	24	i	18	i	i
O=[N+]([O-])c1ccc(/C=[N+](\[O-])CCO)o1	i	97	99	99	nt	98	99	99	105	107	105
CC(C)(C)C(=O)Nc1ccc(Sc2ccc([N+](=O)[O-])cc2)cc1	i	i	i	i	i	nt	nt	nt	nt	nt	nt
Cc1ccc(C(=O)N/N=C\c2ccc([N+](=O)[O-])o2)cn1	i	18	20	84	nt	101	14	36	i	i	97
CCN1CCN(c2cc3c(cc2F)c(=O)c(C(=O)O)cn3C2CC2)CC1	146	102	100	99	0.064	99	100	99	102	104	103
O=c1[nH]c(=O)n([C@H]2C[C@H](O)[C@@H](CO)O2)cc1C(F)(F)F	i	11	i	13	nt	40	9.6	i	17	i	26
C#CCOCCOCCOCCNc1nc(N2CCN(C(=O)C(CCC(=O)O)n3cc(C(N)Cc4ccc(O)cc4)nn3)CC2)nc(N2CCN(C(=O)C(C(C)CC)n3cc(C(N)CC(C)C)nn3)CC2)n1 (centres undefined)	nt	nt	nt	nt	i	nt	nt	nt	nt	nt	nt
CCCC(=O)NC(c1ccc(Cl)cc1)c1ccc2cccnc2c1O (centres undefined)	i	18	28	19	nt	24	23	i	15	i	27
CC(=O)N1CCN(c2cc3c(cc2F)c(=O)c(C(=O)O)cn3C2CC2)CC1	62	96	101	102	0.067	99	99	99	101	102	102
SMILES	Tat export inh	phage Ecoli inh	E coli growth-1	AddAB inh	E coli growth-2	AddAB conf	RecBCD counter	Bact viability	RecBCD conf	Ecoli viability	AddAB phage OD
CCS(=O)(=O)c1ccc(OC)c(N=Nc2ccc(O)c3ncccc23)c1	i	i	i	i	i	nt	nt	nt	nt	nt	nt
COc1ccc(C(C)=NNC(=S)Nc2cc(C)ccc2C)cc1	nt	nt	nt	nt	i	nt	nt	nt	nt	nt	nt
COC(=O)NN=Cc1ccc([N+](=O)[O-])s1	nt	nt	nt	nt	i	nt	nt	nt	nt	nt	nt
C(=N\Nc1nc2ccccc2s1)/c1ccccn1	nt	21	16	15	nt	19	14	i	i	i	i
Cc1cccc(N2C(=O)CSC2=NNC(=O)c2ccc(Br)cc2)c1C	nt	nt	nt	nt	i	nt	nt	nt	nt	nt	nt
CCOC(=O)C1=Nc2ccccc2C1=[N+]=[N-]	i	91	96	98	nt	100	98	101	98	99	101
O=C(CN1C(=O)S/C(=C\c2ccccc2)C1=O)NNC(=O)c1ccccc1O	i	14	17	19	i	16	14	i	i	i	i
CCOc1ccc(C=NNC(=O)c2c(C)nc3cc(C)ccn23)cc1	nt	nt	nt	nt	i	nt	nt	nt	nt	nt	nt
CCOC(=O)c1ccc(NC(=NS(=O)(=O)c2ccccc2)c2ccccc2)cc1	nt	nt	nt	nt	i	nt	nt	nt	nt	nt	nt
CCc1nnc(NS(=O)(=O)c2ccc(NC(=S)Nc3ccc(F)cc3)cc2)s1	i	16	i	15	i	i	i	i	i	i	i
CC(=O)C(=NNc1ccc(Cl)cc1)Sc1nnc(-c2ccccc2)n1-c1ccccc1	nt	nt	nt	nt	i	nt	nt	nt	nt	nt	nt
